# Measurements taken from PubChem BioAssay (NCI).
# Compounds without any hit were thinned out: in the full panel of roughly 83,000, 20% have a hit.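 How to read the values: 0–100, growth inhibition (40 = 60% inhibited); 0, no net growth; -100 to 0, cell death (-40 = 40% of starting cells died; -100 = all dead).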 A number with no mark means an inactive call. The source made the active and inactive calls. Rule for the calls: active = growth percent below 10; inactive = the rest.
# Experiments:
# Experiment in all cases: NCI-60 one-dose screen, 48 h (100 = growth as untreated, 0 = no growth, -100 = all killed)
# Details in all cases: 10 µM unless noted
# [1] = test system: NCI-H23 lung
# [2] = test system: NCI-H226 lung
# [3] = test system: NCI-H322M lung
# [4] = test system: HOP-62 NSCLC
# [5] = test system: NCI-H460 lung
# [6] = test system: HOP-92 NSCLC
# [7] = test system: NCI-H522 lung
# [8] = test system: A549/ATCC NSCLC
# [9] = test system: 786-0 renal
# [10] = test system: COLO 205 colon
# [11] = test system: DU-145 prostate
# [12] = test system: K-562 leukemia
# [13] = test system: MALME-3M melanoma
# [14] = test system: MDA-MB-231 breast
# [15] = test system: RXF 393 renal
# [16] = test system: SF-268 CNS
# [17] = test system: SF-295 CNS
# [18] = test system: SF-539 CNS
# [19] = test system: UACC-257 melanoma
# [20] = test system: M14 melanoma
SMILES,growth [1],growth [2],growth [3] [%],growth [4],growth [5],growth [6],growth [7],growth [8] [%],growth [9],growth [10],growth [11],growth [12],growth [13],growth [14],growth [15],growth [16],growth [17],growth [18],growth [19],growth [20]
O=[N+]([O-])c1cc([N+](=O)[O-])c(Cl)cc1Cl,-56.4% (active),-59% (active),40.6,-73.9% (active),-45.8% (active),-80.1% (active),-69.6% (active),39.9,-67.8% (active),-75.7% (active),-85.3% (active),-9.49% (active),-68.4% (active),-86.5% (active),-90.6% (active),-80.2% (active),-70.4% (active),-83.2% (active),-68.9% (active),-96.8% (active)
C[C@]12CCc3sc(-c4cccc(F)c4)nc3C1=CC[C@@H]1[C@@H]2CC[C@]2(C)C(=O)CC[C@@H]12,62.7%,65.8%,69.3,50.5%,53.9%,74.3%,-36.5% (active),55,-10.1% (active),44.5%,22.9%,7.01% (active),37.6%,62%,-22.5% (active),52.4%,-18.9% (active),-33.4% (active),77.4%,57.4%
CCCCCCCC[n+]1ccc2ccccc2c1,36.5%,61.4%,99.2,77.2%,73.9%,52%,29.8%,88.7,75.5%,59%,82.7%,22.6%,42.4%,67%,97.4%,80.4%,67%,62.6%,20%,42.6%
O=C1CN=C(c2ccc(Cl)cc2)c2sccc2N1,98%,93.6%,91.2,106%,108%,97.4%,82.5%,101,103%,123%,109%,88.1%,97.4%,100%,100%,106%,96.5%,93.4%,119%,110%
